Data as given in PubChem BioAssay (Tox21).
Values without a mark were called inactive. Results filed as inconclusive are left out. Entries that show only a call come without a potency. Active and inactive are the calls of the source. Unless noted, calls come from the whole dose curve; as a rule, active = well fitted curve in the direction sought with a large enough effect in the repeat runs; inconclusive = weak or mixed curves; inactive = no such curve, though single readings can be large; an effect the other way counts as inactive or inconclusive.

Key:
[1] = qHTS assay for small molecule agonists of the p53 signaling pathway (AID 651631; calls by dose curve; note: nearly all actives have a fitted effect of over 15% in size)
In short: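 HCT-116 cells carrying a beta-lactamase reporter under p53 response elements were dosed with compound for 16 h at 37 °C. LiveBLAzer B/G FRET substrate was then added for 2 h at room temperature, and fluorescence intensity was read to detect pathway agonism.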

[2] = qHTS assay for small molecule agonists of the p53 signaling pathway - cell viability (AID 651633; calls by dose curve;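 note: p53RE-bla HCT reporter cells with a stable beta-lactamase p53 reporter; series mostly up to about 83 µM; nearly all actives have a fitted effect of over 30% in size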)
In short: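 Viability counter-read: CellTiter-Glo luminescence (30 min, room temperature) in the same p53RE-bla plates. These plates had been exposed to compounds for 16 h at 37 C.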

[3] = qHTS assay for small molecules that induce genotoxicity in human embryonic kidney cells expressing luciferase-tagged ATAD5 - cell viability (AID 651634; calls by dose curve; note: nearly all actives have a fitted effect of over 25% in size)
In short: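 HEK293T cells expressing luciferase-tagged ATAD5 were exposed to compound or DMSO for 15.5 hr at 37C, 5% CO2. Viability was then read as live-cell protease activity by CellTiter-Fluor fluorescence after 30 min at 37C.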

[4] = qHTS assay to test for compound auto fluorescence at 590 nm (red) in HepG2 cells (AID 720674)
In short: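 Red autofluorescence (Ex/Em 540/590 nm, Rose Bengal sodium equivalents) was measured in HepG2 cells, 2,000 per well in MEM plus 10% FBS, plated overnight at 37 C. Readings were taken 1 hr after adding 23 nL compound or DMSO, at 37 C and 5% CO2.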

[5] = qHTS assay to test for compound auto fluorescence at 535 nm (green) in HepG2 cells (AID 720675)
[6] = qHTS assay to test for compound auto fluorescence at 460 nm (blue) in HEK293 cells (AID 720678)
In short: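 Intrinsic compound fluorescence is recorded in live HEK293 cultures after overnight incubation at 37C, 5% CO2, using excitation 405 nm and emission 460 nm. Values are referenced to triamterene.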

[7] = qHTS assay to test for compound auto fluorescence at 590 nm (red) in HEK293 cells (AID 720679)
In short: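 Red autofluorescence, HEK293 cells: 2,000 cells/well; attach 4-5 hr 37C; add 23 nL cpd or DMSO; incubate o/n 37C 5% CO2; read Ex540/Em590; Rose Bengal sodium reference.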

[8] = qHTS assay for small molecules that induce genotoxicity in human embryonic kidney cells expressing luciferase-tagged ATAD5 (AID 651632); note: nearly all actives have a fitted effect of over 15% in size
In short: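 HEK293T cells carrying a luciferase reporter tagged to ATAD5 were exposed to compound or DMSO vehicle for 16 hr at 37C, 5% CO2. Amplite was added, and after 30 min at room temperature luciferase activity was read as a marker of ATAD5 induction.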

[9] = qHTS assay for small molecule disruptors of the mitochondrial membrane potential - cell viability (AID 720634; calls by dose curve;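 note: human HepG2 liver cancer cells; series mostly up to about 83 µM; nearly all actives have a fitted effect of over 20% in size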)
In short: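 HepG2 cells seeded overnight at 37 C, then exposed to compound or DMSO for 1 hr at 37 C, 5% CO2. m-MPI dye added, then CellTiter-Glo for 30 min at room temperature; viability read as ATP luminescence.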

[10] = qHTS assay for small molecule disruptors of the mitochondrial membrane potential (AID 720635); note: potency is the fitted concentration of half-maximal effect
In short: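 Mitochondrial membrane potential tracked with Mito-MPS dye, red aggregates (ex 540/em 590 nm) against green monomers (ex 490/em 535 nm). Compound treatment 1 hr at 37C, dye 30 min in HepG2.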

SMILES | outcome [1] | outcome [2] | Potency [3] | outcome [4] | outcome [5] | outcome [6] | outcome [7] | outcome [8] | outcome [9] | Potency [10] | fluorescence, relative to Rose Bengal [4] | fluorescence, % of fluorescein control [5] | fluorescence, % of triamterene [6] | fluorescence, % of fluorescent control [7]
O=C1OCCO1 | inactive | inactive | inactive | inactive | inactive | inactive | inactive | – | – | – | – | – | – | –
CC1(C)CC(OC(=O)CCCCCCCCC(=O)OC2CC(C)(C)NC(C)(C)C2)CC(C)(C)N1 | – | inactive | inactive | – | – | – | – | inactive | inactive | 2.96 µM (active) | 0.031% [at 18.6 µM] | -0.0628% [at 18.6 µM] | -0.0282% [at 18.6 µM] | 0.252% [at 18.6 µM]
COS(=O)(=O)O | inactive | inactive | inactive | inactive | – | inactive | inactive | – | inactive | inactive | – | – | – | –
CC(=O)O[C@H]1C[C@@H]2CC[C@@]1(C)C2(C)C | inactive | inactive | inactive | inactive | inactive | inactive | inactive | – | inactive | inactive | – | – | – | –
[O]=[Mo](=[O])=[O] | inactive | inactive | inactive | – | – | – | – | – | inactive | inactive | -0.0279% [at 18.6 µM] | 0.0234% [at 18.6 µM] | 0.132% [at 18.6 µM] | 0.419% [at 18.6 µM]
CCCCCCCCCCCCCCCCCCOCCO | inactive | inactive | inactive | – | – | – | – | – | inactive | inactive | 0.105% [at 18.6 µM] | 0.0331% [at 18.6 µM] | -0.176% [at 18.6 µM] | -0.175% [at 18.6 µM]
CC(N)CCCC(C)(C)O (stereo unspecified) | inactive | inactive | inactive | – | inactive | inactive | inactive | – | inactive | inactive | – | – | – | –
c1ccc(B(c2ccccc2)c2ccccc2)cc1 | inactive | – | inactive | inactive | inactive | inactive | – | – | – | 61.1 µM (active) | – | – | – | –
C=CC(=O)OCC1CCCO1 (stereo unspecified) | inactive | inactive | inactive | inactive | – | inactive | – | – | inactive | – | – | – | – | –
